Only a selection was taken, and hits are over-represented in it overall.
Pf Dd2 inh: qHTS Primary assay for Inhibitors of Plasmodium falciparum Dd2 growth in vitro; P. falciparum Dd2 growth, SYBR Green, 72 h; Potency, µM (titrated, usually from 28.9 µM), for inactives: at the highest dose activity, negative = inhibition, most hits filed as inhibitors; actives 4.3% (n = 120,000); active = well fitted inhibition curve with a large enough effect;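 also: plate controls were DMSO vehicle for no effect and reference drug for full effect; nearly all actives have a fitted effect of over 65% in size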
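Readout: SYBR Green fluorescence, 485 nm excitation, 535 nm emission, after ~16 h lysis at 37C. Before that, Dd2-infected red cells (2.5% hematocrit) grew 72 h with compound, 29 uM top final concentration.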
An asterisk follows results filed as active; i = inactive; ! = not confirmed by another sample; [ ] = remark or other dose. Potency is read from the fitted curve at half-maximal effect.

SMILES | Pf Dd2 inh
O=C1[C@@H]2C[C@@H](O)CN2C2(CN(C3CCC(F)(F)CC3)C2)C(=O)N1Cc1cccc(Cl)c1 | i
COc1ccc(C(=O)N2CCCC(c3nn(-c4ccccc4)c(=O)[nH]3)C2)cc1 (stereo not given) | i
Cc1nc2c(-c3ccc(F)cc3)c(C)nn2c(C)c1CCC(=O)NCc1ccc(F)cc1 | 41.1%
O=C(NCCN1CCCCC1)c1cc2c(s1)CCN(C(=O)c1ccc(Cl)cc1)C2 | -4.8%
Cn1nccc1C(=O)N1CCC2(CC1)OCCN(Cc1ccccc1F)C2=O | -8.4%[44.1 µM]
CC(C)(C)OC(=O)N1CCC(c2c(C(=O)N3CCN(Cc4ccccc4)CC3)cnn2-c2ccc(Cl)cc2)CC1 | 11.2µM*
O=C(CCC1N=C2c3ccccc3N=C(SCc3cccc(Cl)c3)N2C1=O)NCc1cccs1 (stereo not given) | 82.2%
COc1ccc(Cl)cc1C(=O)NC1CCN(c2cc(-c3ccc(F)cc3)[nH]n2)C1 (stereo not given) | -12.3%
CC1(C)[C@H](Cc2cc(CCO)on2)C[C@@H]1N(S(C)(=O)=O)S(C)(=O)=O | -4.3%[44.1 µM]
COC(=O)c1ccc(NC(=O)c2c(NCc3ccc(OC)c(OC)c3)sc3c2CCCC3)cc1 | 11.2µM*
Cc1ccc(CNc2ccc3nnc(C4CCC4)n3n2)o1 | 7.08µM*
CC(=O)NCC(=O)N1CC(F)(F)C[C@H]1c1nc(C2CC2)no1 | 10.5%
Cc1nc(-c2ccc(OC3CCN(C(=O)c4cc(C)n(C)n4)C3)cc2)no1 (stereo not given) | -14.2%[5.79 µM]
CC(C)NC(=O)NCc1nnc2n1C(C(=O)N1CCCC1)CC2 (stereo not given) | 38.8%
Cc1c(-c2ccc(Cl)cc2)c(=O)oc2ccc(OC(=O)N3CCOCC3)cc12 | i
Cc1cc(CNC(=O)[C@@H]2CCC[C@@H](NCC3CC3)CN(C)C(=O)C2)no1 | 23.6%[44.1 µM]
COc1ccccc1N1CCN(C(=O)Cn2c(=O)n3nc(-c4cccc(F)c4)nc3c3ccccc32)CC1 | 29.7%
Cc1cccc(C(=O)N2CCN(C3CCN(C)C3=O)CC2)c1 (stereo not given) | 1.3%
O=C1NC2(CCN(Cc3ccc(F)cc3)CC2)COc2ccccc21 | 3.16µM*
Cc1nn(C(=O)c2ccccc2)c(C)c1Sc1ccc(Cl)cc1 | 11.2µM*
C=CCCC(CN1CCCC1)Oc1cc(N2CCOCC2)ncn1 (stereo not given) | -4.1%
Cc1ccc(CN2CCc3nc(N(C)Cc4cccnc4)[nH]c(=O)c3CC2)o1 | i[5.79 µM]
COc1cccc(NC(=O)Cn2c(C)cc3nc4n(c(=O)c32)CCCCC4)c1 | -11.3%
CN(Cc1cc(-c2ccccc2)on1)C(=O)c1cn(Cc2ccc(F)cc2)nn1 | 3.2%
O=C1NCCOCCCN(S(=O)(=O)c2ccc3c(c2)CCC3)[C@H]2CCCC[C@@H]12 | i
SMILES | Pf Dd2 inh
CSc1ccc(-c2cccc(CN)c2)cc1 | 10µM*
O=C(c1ccc(C(F)(F)F)cc1)N1CCN(c2nc3ncccc3o2)CC1 | 0.5%
COC(=O)c1ccccc1NC(=O)c1cc2c(s1)-c1ccccc1OC2 | 18.8%
CN1CCC2(C1)CN(Cc1ccccc1)c1ccc(C(=O)NCc3cccs3)cc12 (stereo not given) | 7.08µM*
CCOc1ccc(-c2csc3ncnc(Nc4cccc(O)c4)c23)cc1 | 10µM*
Cc1cc(=O)n(CC(=O)Nc2ccc(Br)cc2)c(N2CCC(C)CC2)n1 | -23.9%
O=C(NCc1ccccc1F)[C@H]1CN(Cc2ccccc2)C[C@H]1C(=O)O | -24.5%
O=C(N[C@H]1CCN2C(=O)c3ccccc3NC(=O)[C@@H]2C1)C1CCCC1 | -11.6%[44.1 µM]
COc1ccc(-c2noc(CN(C)CCOc3ccc(C)cc3)n2)c(OC)c1OC | -3.4%
CC(=O)N1CC2(Cc3ccccc31)CN(C(=O)Cc1cccc(Cl)c1)C2 | -13.6%
Cc1ccc(-c2cccc(C=O)c2)cc1Cl | 5.7%[44.1 µM]
COCCNC(=O)c1cc(-c2cnn(Cc3ccccc3)c2)cc2ncn(C)c12 | 24.7%[44.1 µM]
COCCNC(=O)C(NC(=O)c1ccccc1Cl)C1CCN(C(=O)c2ccc(OC)cc2)CC1 (stereo not given) | -14.3%
COc1ccc(-c2ccc3nnc(CNC(=O)C(C)Oc4ccccc4)n3n2)cc1 (stereo not given) | i
CCNC(=O)CC1=CSC2=NC(C)=C(C(=O)Nc3ccccc3)C(c3ccc(F)cc3)N12 (stereo not given) | i
O=C1CC(c2ccccc2)N(C(=O)C2CC2)CCCN(C(=O)c2cccs2)CCN1 (stereo not given) | -17.9%
CC#CCn1cc2c3c(cccc31)[C@H](CC(C)C)N[C@H](C(=O)N1CCN(CCO)CC1)C2 | 10µM*
CCC(C)(C)C(=O)N1C[C@@H](CO)[C@H](c2nc(-c3ccncc3)no2)C1 | i
COCC(=O)NC[C@H]1O[C@@H](CC(=O)N2CCN(c3ccccc3)CC2)[C@H](O)[C@@H]1O | -10.6%[44.1 µM]
Cn1cc(CC(=O)N2CCCc3ncc(C(=O)Nc4cccc(C(F)(F)F)c4)cc32)c2ccccc21 | i
O=C1CC(c2c(F)cccc2Cl)c2c(ccc3ccccc23)N1 (stereo not given) | i
O=c1[nH]c(N2CCOCC2)nc2c1CCN(Cc1cc(F)cc(F)c1)CC2 | -2.0%[5.79 µM]
COc1ccccc1-c1ccc2ncc(Nc3ccccc3)n2n1 | 7.94µM*

Assay outcomes: PubChem BioAssay, National Center for Advancing Translational Sciences (NCATS)
